Calls of active or inactive are those of the source. The calls were made as follows: active = hit-call score of the fitted dose curve at least 0.9, where 1 is the maximum; inactive = score below 0.9.
Legend:
Conditions in all cases: mRNA level, 48 h; actives raise or lower the signal
[1] = read-out: Potassium channel subfamily K member 1 (KCNK1), KCNK1 (gene 3775); assay: LTEA_HepaRG_KCNK1: Life Technologies and Expression Analysis (LTEA) Assay for Potassium channel subfamily K member 1 (KCNK1) using HepaRG (AID 2283511)
Outline: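 Differentiated HepaRG cells, 48 h exposure in serum-free induction medium with 0.5% DMSO; 8 concentrations, half-log from 100 uM, duplicate. KCNK1 mRNA by qRT-PCR, normalized to ACTB, GAPDH, POLR2A; bidirectional fit vs DMSO.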

[2] = read-out: JUN Transcription Factor, JUN (gene 3725); assay: LTEA_HepaRG_JUN: Life Technologies and Expression Analysis (LTEA) Assay for JUN Transcription Factor using HepaRG (AID 2283513)
Outline: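 Cells plated 48 h, medium switched to serum-free induction medium, then dosed 48 h (100 uM top, half-log dilutions, 0.5% DMSO). RNA isolated; JUN measured by qRT-PCR against three housekeeping genes; gain or loss fitted relative to DMSO.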

[3] = read-out: Lipase C (LIPC), LIPC (gene 3990); assay: LTEA_HepaRG_LIPC: Life Technologies and Expression Analysis (LTEA) Assay for Lipase C (LIPC) using HepaRG (AID 2283514)
Outline: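 HepaRG cells, 48 h after plating, treated in duplicate for 48 h in serum-free induction medium over 8 half-log concentrations from 100 uM, 0.5% DMSO. LIPC mRNA by TaqMan qRT-PCR normalized to ACTB/GAPDH/POLR2A; bidirectional fit versus DMSO.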

[4] = read-out: Lipoprotein lipase (LPL), LPL (gene 4023); assay: LTEA_HepaRG_LPL: Life Technologies and Expression Analysis (LTEA) Assay for Lipoprotein lipase (LPL) using HepaRG (AID 2283515)
Outline: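 Differentiated HepaRG cells, plated 48 h, then exposed 48 h in serum-free induction medium to 8 concentrations (top 100 uM, half-log steps) in 0.5% DMSO, duplicate. LPL mRNA measured by qRT-PCR, normalized to ACTB, GAPDH and POLR2A.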

[5] = read-out: MicroRNA 122 (MIR122), gene 406906; assay: LTEA_HepaRG_MIR122: Life Technologies and Expression Analysis (LTEA) Assay for MicroRNA 122 (MIR122) using HepaRG (AID 2283516); also: the transcript read is the microRNA miR-122
Outline: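 HepaRG plated 48 h, switched to serum-free induction medium, then treated in duplicate for 48 h (100 uM top, half-log steps, 0.5% DMSO vehicle). RNA isolated, qRT-PCR performed, concentration-response fitted both directions relative to DMSO.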

[6] = read-out: matrix metalloproteinase-10 (MMP10), MMP10 (gene 4319); assay: LTEA_HepaRG_MMP10: Life Technologies and Expression Analysis (LTEA) Assay for matrix metalloproteinase-10 (MMP10) using HepaRG (AID 2283517)
Outline: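 Differentiated HepaRG cells in serum-free induction medium exposed 48 h in duplicate to 8-point half-log series up to 100 uM in 0.5% DMSO. mRNA quantified by qRT-PCR, normalised to ACTB, GAPDH, POLR2A; bidirectional fit versus DMSO.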

[7] = read-out: matrix metalloproteinase-3 (MMP3), MMP3 (gene 4314); assay: LTEA_HepaRG_MMP3: Life Technologies and Expression Analysis (LTEA) Assay for matrix metalloproteinase-3 (MMP3) using HepaRG (AID 2283519)
Outline: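 HepaRG cells (~100,000/well) in serum-free induction medium were dosed in duplicate for 48 h with an 8-point half-log series from 100 uM, 0.5% DMSO. MMP3 mRNA was quantified by Fluidigm TaqMan qRT-PCR, normalized to three housekeeping genes.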

[8] = read-out: Paternally Expressed 10 (PEG10), PEG10 (gene 23089); assay: LTEA_HepaRG_PEG10: Life Technologies and Expression Analysis (LTEA) Assay for Paternally Expressed 10 (PEG10) using HepaRG (AID 2283520)
Outline: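 HepaRG, 48 h post-plating → serum-free induction medium → 48 h chemical exposure (duplicate, 8-pt, max 100 uM, half-log, 0.5% DMSO) → lysis in RLT → TaqMan qRT-PCR for PEG10, ACTB/GAPDH/POLR2A normalisation.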

[9] = read-out: Protein phosphatase 2A (PPP2R4), PTPA (gene 5524); assay: LTEA_HepaRG_PPP2R4: Life Technologies and Expression Analysis (LTEA) Assay for Protein phosphatase 2A (PPP2R4) using HepaRG (AID 2283522)
Outline: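 Readout is PPP2R4 transcript level by microfluidic qRT-PCR after 48 h chemical treatment of human HepaRG liver cells. Concentrations spanned 100 uM downward in half-log steps; gain or loss of signal was fitted relative to DMSO.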

[10] = read-out: Phosphatase and tensin (PTEN), PTEN (gene 5728); assay: LTEA_HepaRG_PTEN: Life Technologies and Expression Analysis (LTEA) Assay for Phosphatase and tensin (PTEN) using HepaRG (AID 2283523)
Outline: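 HepaRG cells, 48 h after plating, exposed in duplicate for 48 h in serum-free induction medium to 8 half-log concentrations up to 100 uM (0.5% DMSO). PTEN mRNA by qRT-PCR, normalized to ACTB, GAPDH, POLR2A; bidirectional fit versus DMSO.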

[11] = read-out: solute carrier (SLC22A1), SLC22A1 (gene 6580); assay: LTEA_HepaRG_SLC22A1: Life Technologies and Expression Analysis (LTEA) Assay for solute carrier (SLC22A1) using HepaRG (AID 2283524)
Outline: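 Differentiated human HepaRG cells in serum-free induction medium, exposed 48 h in duplicate to 8-point half-log series from 100 µM top in 0.5% DMSO. SLC22A1 mRNA by TaqMan qRT-PCR normalized to ACTB, GAPDH, POLR2A; bidirectional fit versus DMSO.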

[12] = read-out: Pyruvate Dehydrogenase Kinase 4 (PDK4), PDK4 (gene 5166); assay: LTEA_HepaRG_PDK4: Life Technologies and Expression Analysis (LTEA) Assay for Pyruvate Dehydrogenase Kinase 4 (PDK4) using HepaRG (AID 2283525)
Outline: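 HepaRG cells plated 48 h, then switched to serum-free induction medium and exposed in duplicate for 48 h to 8 half-log concentrations from 100 uM in 0.5% DMSO. PDK4 mRNA measured by qRT-PCR, normalized to ACTB, GAPDH and POLR2A; bidirectional fit versus DMSO.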

[13] = read-out: NAD(P)H dehydrogenase [quinone] 1 (NQO1), NQO1 (gene 1728); assay: LTEA_HepaRG_NQO1: Life Technologies and Expression Analysis (LTEA) Assay for NAD(P)H dehydrogenase [quinone] 1 (NQO1) using HepaRG (AID 2283526)
Outline: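 HepaRG, 48 h post-plating → serum-free induction medium → test chemical 48 h (duplicate, 100 uM top, half-log x8, 0.5% DMSO) → RNA isolation → qRT-PCR, ACTB/GAPDH/POLR2A normalization; bidirectional curve fit vs DMSO baseline.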

[14] = read-out: succinate dehydrogenase complex iron sulfur subunit B (SDHB), SDHB (gene 6390); assay: LTEA_HepaRG_SDHB: Life Technologies and Expression Analysis (LTEA) Assay for succinate dehydrogenase complex iron sulfur subunit B (SDHB) using HepaRG (AID 2283528)
Outline: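 SDHB transcript level read by TaqMan qRT-PCR, housekeeping-normalised (ACTB, GAPDH, POLR2A), after 48 h chemical treatment of plated HepaRG cells; eight concentrations top 100 uM, half-log steps, 0.5% DMSO, duplicates; fitted both directions against DMSO.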

[15] = read-out: Signal transducer and activator of transcription 3 (Homo sapiens) (UniProt P40763); assay: LTEA_HepaRG_STAT3: Life Technologies and Expression Analysis (LTEA) Assay for Signal transducer and activator of transcription (STAT3) using HepaRG (AID 2283529)
Outline: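 Differentiated HepaRG cells, serum-free induction medium, dosed 48 h in duplicate, 8 half-log concentrations from 100 uM in 0.5% DMSO. STAT3 mRNA by qRT-PCR, normalised to ACTB, GAPDH, POLR2A; bidirectional fit versus DMSO.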

[16] = read-out: solute carrier (SLCO1B1), SLCO1B1 (gene 10599); assay: LTEA_HepaRG_SLCO1B1: Life Technologies and Expression Analysis (LTEA) Assay for solute carrier (SLCO1B1) using HepaRG (AID 2283530)
Outline: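 SLCO1B1 transcript read by qRT-PCR (Fluidigm arrays), normalized to three housekeeping genes, after 48 h chemical exposure of HepaRG cells; bidirectional concentration-response fitting versus 0.5% DMSO baseline. Eight-point half-log series, maximum 100 uM.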

MYC, MYC (gene 4609) = assay: LTEA_HepaRG_MYC: Life Technologies and Expression Analysis (LTEA) Assay for MYC using HepaRG (AID 2283518)
Outline: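 qRT-PCR read-out of MYC transcript (Fluidigm TaqMan, housekeeping-normalized) after 48 h chemical exposure of HepaRG cells; eight concentrations, top 100 uM, half-log steps. Bidirectional curve fitting against 0.5% DMSO vehicle baseline.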

[17] = read-out: Nuclear factor erythroid 2-related factor 2 (Homo sapiens) (UniProt Q16236); assay: LTEA_HepaRG_NFE2L2: Life Technologies and Expression Analysis (LTEA) Assay for Nuclear factor erythroid 2-related factor 2 (NFE2L2) Transcription Factor using HepaRG (AID 2283527)
Outline: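 Differentiated human HepaRG cells, serum-free induction medium, exposed 48 h in duplicate to eight half-log concentrations up to 100 uM in 0.5% DMSO. NFE2L2 mRNA by Fluidigm TaqMan qRT-PCR, normalised to ACTB, GAPDH, POLR2A; bidirectional change versus DMSO.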

[18] = read-out: Nuclear factor NF-kappa-B p105 subunit (Homo sapiens) (UniProt P19838); assay: LTEA_HepaRG_NFKB1: Life Technologies and Expression Analysis (LTEA) Assay for Nuclear Factor Kappa B Subunit 1 (NFKB1) using HepaRG (AID 2283521)
Outline: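 NFKB1 transcript was measured by TaqMan qRT-PCR on Fluidigm arrays, normalised to three housekeeping genes and fitted in both directions against 0.5% DMSO. HepaRG cells were dosed in duplicate for 48 h in serum-free induction medium, eight half-log steps from 100 uM.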

Measured: AC50

Sequence of Nuclear factor NF-kappa-B p105 subunit (Homo sapiens) (P19838 whole entry, looked up): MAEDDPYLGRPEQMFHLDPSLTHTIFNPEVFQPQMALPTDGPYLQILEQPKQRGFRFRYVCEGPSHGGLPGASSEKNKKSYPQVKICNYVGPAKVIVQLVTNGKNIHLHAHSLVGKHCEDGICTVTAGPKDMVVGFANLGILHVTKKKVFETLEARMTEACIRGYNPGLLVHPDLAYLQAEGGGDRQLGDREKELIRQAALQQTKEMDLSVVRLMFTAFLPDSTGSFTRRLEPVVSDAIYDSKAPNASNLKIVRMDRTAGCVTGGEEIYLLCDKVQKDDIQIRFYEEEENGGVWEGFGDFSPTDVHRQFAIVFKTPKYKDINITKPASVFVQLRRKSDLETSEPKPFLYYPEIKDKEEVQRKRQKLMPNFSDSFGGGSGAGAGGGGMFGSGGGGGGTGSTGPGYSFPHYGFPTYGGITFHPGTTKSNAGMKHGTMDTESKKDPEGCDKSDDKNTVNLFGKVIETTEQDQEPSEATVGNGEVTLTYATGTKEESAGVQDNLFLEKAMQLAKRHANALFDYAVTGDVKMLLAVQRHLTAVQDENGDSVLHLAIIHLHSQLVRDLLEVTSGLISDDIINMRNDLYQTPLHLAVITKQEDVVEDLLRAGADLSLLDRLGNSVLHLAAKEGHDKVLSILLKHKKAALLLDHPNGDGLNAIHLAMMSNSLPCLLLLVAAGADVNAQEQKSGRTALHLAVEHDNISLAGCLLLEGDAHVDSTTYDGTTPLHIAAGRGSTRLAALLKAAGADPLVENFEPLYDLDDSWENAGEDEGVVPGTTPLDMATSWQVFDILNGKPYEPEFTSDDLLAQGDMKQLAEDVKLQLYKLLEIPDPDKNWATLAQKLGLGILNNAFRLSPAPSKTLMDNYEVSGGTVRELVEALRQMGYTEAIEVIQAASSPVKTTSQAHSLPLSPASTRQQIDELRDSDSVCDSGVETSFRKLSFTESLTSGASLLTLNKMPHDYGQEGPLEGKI
Sequence of Signal transducer and activator of transcription 3 (Homo sapiens) (P40763 whole entry, looked up): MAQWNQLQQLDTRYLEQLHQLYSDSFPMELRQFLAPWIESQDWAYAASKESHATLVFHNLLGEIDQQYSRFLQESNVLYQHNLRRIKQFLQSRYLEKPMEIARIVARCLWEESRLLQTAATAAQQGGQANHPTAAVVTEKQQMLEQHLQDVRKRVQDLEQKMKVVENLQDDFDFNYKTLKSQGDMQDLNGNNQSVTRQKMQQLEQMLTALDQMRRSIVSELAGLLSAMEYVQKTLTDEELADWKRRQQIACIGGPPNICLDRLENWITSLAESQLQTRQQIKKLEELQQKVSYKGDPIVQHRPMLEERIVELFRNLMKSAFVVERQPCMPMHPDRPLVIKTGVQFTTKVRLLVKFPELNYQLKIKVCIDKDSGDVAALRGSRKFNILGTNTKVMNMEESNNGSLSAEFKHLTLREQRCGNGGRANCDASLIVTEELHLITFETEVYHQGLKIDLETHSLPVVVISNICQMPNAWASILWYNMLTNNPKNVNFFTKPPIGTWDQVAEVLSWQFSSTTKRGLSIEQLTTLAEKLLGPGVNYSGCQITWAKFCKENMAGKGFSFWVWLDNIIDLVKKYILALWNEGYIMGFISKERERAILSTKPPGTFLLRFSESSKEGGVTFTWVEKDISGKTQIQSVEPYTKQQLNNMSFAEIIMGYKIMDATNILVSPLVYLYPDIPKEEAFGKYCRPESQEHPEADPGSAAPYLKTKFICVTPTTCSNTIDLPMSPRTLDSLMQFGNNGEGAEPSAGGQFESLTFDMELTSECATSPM
Sequence of Nuclear factor erythroid 2-related factor 2 (Homo sapiens) (Q16236 whole entry, looked up): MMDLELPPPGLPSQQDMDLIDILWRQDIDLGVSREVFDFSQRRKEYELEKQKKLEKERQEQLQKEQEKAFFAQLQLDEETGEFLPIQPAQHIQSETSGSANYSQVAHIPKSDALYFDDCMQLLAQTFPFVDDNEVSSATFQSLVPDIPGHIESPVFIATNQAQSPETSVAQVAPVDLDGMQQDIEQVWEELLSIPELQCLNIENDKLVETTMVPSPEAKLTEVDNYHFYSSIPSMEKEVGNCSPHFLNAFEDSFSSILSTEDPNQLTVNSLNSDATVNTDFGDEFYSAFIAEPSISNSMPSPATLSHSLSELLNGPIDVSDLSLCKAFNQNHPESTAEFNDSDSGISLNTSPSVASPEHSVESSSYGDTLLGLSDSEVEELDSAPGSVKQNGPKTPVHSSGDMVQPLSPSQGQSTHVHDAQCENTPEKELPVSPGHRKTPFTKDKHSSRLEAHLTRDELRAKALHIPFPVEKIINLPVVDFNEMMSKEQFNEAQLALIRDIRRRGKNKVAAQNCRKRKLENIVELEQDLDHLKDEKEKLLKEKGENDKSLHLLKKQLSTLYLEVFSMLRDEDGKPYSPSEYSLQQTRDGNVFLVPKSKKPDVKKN

CCCCc1ccc2c(n1)[C@@H](c1ccc(OC)cc1C[C@H](C)C(=O)O)[C@H](C(=O)O)[C@H]2c1ccc2c(c1)OCO2
not listed: MYC, MYC (gene 4609) | [17] | [18]
inactive: all other assays above

O=C(O)Cc1ccccc1Nc1c(Cl)cccc1Cl
not listed: [10] | [18]
inactive: all other assays above

COc1cc(S(=O)(=O)O)c(C)cc1N=Nc1c(O)ccc2cc(S(=O)(=O)O)ccc12
not listed: MYC, MYC (gene 4609) | [18]
inactive: all other assays above

NCCO
not listed: [10] | [17] | [18]
inactive: all other assays above

CCc1c(C(=O)NN2CCCCC2)nn(-c2ccc(Cl)cc2Cl)c1-c1ccc(Br)cc1
active: [1] 58.6 µM | [2] 50 µM | [3] 34.2 µM | [4] 4.13 µM | [5] 29.8 µM | [6] 33.2 µM | MYC, MYC (gene 4609) 50 µM | [8] 29.3 µM | [18] 74.8 µM | [11] 40.4 µM | [12] 22.1 µM | [13] 80.1 µM | [17] 72.4 µM | [16] 36.9 µM
inactive: [9] | [14] | [15]

NCC1(Cc2noc(=O)[nH]2)CCCCC1
not listed: [10] | MYC, MYC (gene 4609) | [17]
inactive: all other assays above

c1cc(-c2ccncc2)ccn1
active: [7] 17.6 µM
not listed: [10] | MYC, MYC (gene 4609)
inactive: all other assays above
